The values that follow come from PubChem BioAssay (NCATS).

A short description of assay [1]: Primary qHTS for inhibitors of SARS-S pseudo-typed particle cell entry (AID 1479145). Further: nearly all actives have a fitted effect of over 45% in size. On activity change, negative = inhibition: on the % scale 0 is the no-effect control and ±100 the full control effect. The conditions noted are these: outcome: dose series up to 57.1 µM unless noted. For orientation: In qHTS, concentration-response curves come from the screen itself.
The nature of assay [2]: Primary qHTS for Huh7 cytotoxicity: counterscreen for inhibitors of MERS-S pseudotyped particle cell entry (AID 1479147). On activity change, negative = cytotoxicity: on the % scale 0 is the no-effect control and ±100 the full control effect. The conditions noted are these: outcome: dose series up to 57.1 µM unless noted.
Assay [3] in a line: Primary qHTS for inhibitors of MERS-S pseudo-typed particle cell entry (AID 1479149). Further: nearly all actives have a fitted effect of over 60% in size. The conditions noted are these: outcome: dose series up to 57.1 µM unless noted.
Assay [4] in a line: Primary qHTS for Vero E6 cytotoxicity: counterscreen for inhibitors of SARS-S pseudo-typed particle cell entry (AID 1479150). On activity change, negative = cytotoxicity: on the % scale 0 is the no-effect control and ±100 the full control effect. Conditions: outcome: dose series up to 57.1 µM unless noted.
Assay [5] is described as follows: Cytotoxicity counterscreen for inhibitors of SARS-CoV-2 cell entry (AID 1645845). Further: nearly all actives have a fitted effect of over 50% in size. On activity change, negative = cytotoxicity: on the % scale 0 is the no-effect control and ±100 the full control effect. The conditions noted are these: outcome: dose series up to 57.1 µM unless noted. The method in brief: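 Counterscreen run in the same HEK293-ACE2 line as the pseudotyped-particle entry assay, without particles. Viability after 48 h at 37 C was read as ATP luminescence, scaled between cell-containing and cell-free wells.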

The nature of assay [6]: Primary qHTS to identify inhibitors of SARS-CoV-2 cell entry (AID 1645846). Further: nearly all actives have a fitted effect of over 45% in size. The conditions noted are these: SARS-CoV-2 pseudovirus cell entry assay, luminescence; activity change, negative = inhibition: at 57.1 µM (top of the series) unless noted. The method, boiled down:
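Luminescence readout (Bright-Glo luciferase) 48 h after pseudoparticle addition. HEK293-ACE2 cells, 1500/well; compound pre-incubation 1 h; Normalized to spike PP and bald PP.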

Inconclusive results are not listed. Active and inactive are the calls of the source. The call rests on the fitted dose curve.

With `C#C[C@]1(O)CCC2C3CCC4=C(CCC(=O)C4)C3CC[C@@]21C` (stereo partly drawn), the Potency result in assay [1], in assay [2], in assay [3], in assay [4] and in assay [5] was “inactive” throughout. In assay [6], the activity change, negative = inhibition is -12.9%.
For the molecule `CC(C)(C)CC(=O)OCC(=O)[C@@]12OC(C)(C)O[C@@H]1C[C@H]1[C@@H]3CCC4=CC(=O)C=C[C@]4(C)[C@@]3(F)[C@@H](O)C[C@@]12C`, the Potency entry in assay [1], in assay [2], in assay [3], in assay [4] and in assay [5] was “inactive” in each case. The activity change, negative = inhibition in assay [6] is -18.4%.
With `CCCCC(CC)COC(=O)c1ccc(Nc2nc(Nc3ccc(C(=O)OCC(CC)CCCC)cc3)nc(Nc3ccc(C(=O)OCC(CC)CCCC)cc3)n2)cc1` (stereo not drawn), the Potency result in assay [1], in assay [2], in assay [3], in assay [4] and in assay [5] was “inactive” each time. Also, the activity change, negative = inhibition in assay [6] was -28%.
As to `CCCC(=O)O[C@]1(C(=O)COC(C)=O)CC[C@H]2C3C[C@H](F)C4=CC(=O)C=C[C@]4(C)[C@@]3(F)[C@@H](O)C[C@@]21C` (stereo partly drawn), the Potency result in assay [1], in assay [2], in assay [3], in assay [4] and in assay [5] was “inactive” each time. For the same molecule, the activity change, negative = inhibition in assay [6] was -5.47%.
As for `CC(=O)NC(C=O)C(O)C(O)[C@H](O)CO` (stereo partly drawn), the Potency entry in assay [1], in assay [2], in assay [3], in assay [4] and in assay [5] was “inactive” throughout. Moreover, the activity change, negative = inhibition in assay [6] is -0.156%.
Regarding `C[C@@H]1C[C@H]2[C@@H]3C[C@H](F)C4=CC(=O)C=C[C@]4(C)[C@@]3(F)[C@@H](O)C[C@]2(C)[C@@]1(O)C(=O)COC(=O)C(C)(C)C`, the Potency result in assay [1], in assay [2], in assay [3], in assay [4], in assay [5] and in assay [6] was “inactive” throughout.
For `CCCN(CC)C(CC)C(=O)Nc1c(C)cccc1C` (stereo not drawn), the Potency entry in assay [1], in assay [2], in assay [3], in assay [4] and in assay [5] was “inactive” each time. Moreover, the activity change, negative = inhibition in assay [6] is -22.8%.
`COC(=O)N[C@H](C(=O)N1CCC[C@H]1C(=O)Nc1ccc([C@@H]2CC[C@@H](c3ccc(NC(=O)[C@@H]4CCCN4C(=O)[C@@H](NC(=O)OC)C(C)C)cc3)N2c2ccc(C(C)(C)C)cc2)cc1)C(C)C`: the Potency result in assay [1], in assay [2], in assay [3], in assay [4] and in assay [5] was “inactive” each time. Further, the activity change, negative = inhibition in assay [6] is -22.9%.
As to `CCC(C(=O)NC(N)=O)c1ccccc1` (stereo not drawn), the Potency entry in assay [1], in assay [2], in assay [3], in assay [4] and in assay [5] was “inactive” each time. Besides, the activity change, negative = inhibition in assay [6] was -16.3%.
Regarding `Cc1oc(=O)oc1COC(=O)N1CC[C@@H](N2CC/C(=C\C3=C(C(=O)O)N4C(=O)[C@@H](NC(=O)/C(=N/O)c5nsc(N)n5)[C@H]4SC3)C2=O)C1`, the Potency entry in assay [1], in assay [2], in assay [3], in assay [4] and in assay [5] was “inactive” in each case. Besides, in assay [6], the activity change, negative = inhibition was -27.9%.
`NCCCC[C@H](N)C(=O)O`: the outcome in assay [1] was “inactive [at 0.573 µM]”; in assay [2], “inactive [at 0.573 µM]”; in assay [3], “inactive [at 0.573 µM]”; in assay [6] it was “inactive [at 0.702 µM]”. Besides, the activity change, negative = cytotoxicity in assay [4] is 2.08% [at 0.573 µM] (inactive); in assay [5], 2.36% [at 0.702 µM] (inactive).
In the case of `COC(=O)CCC(=O)CN`, the Potency entry in assay [1], in assay [2], in assay [3], in assay [4], in assay [5] and in assay [6] was “inactive” in each case.
Turning to `CCN1CCN(C(=O)N[C@@H](C(=O)N[C@]2(OC)C(=O)N3C(C(=O)O)=C(CSc4nnnn4C)CS[C@@H]32)[C@H](C)O)C(=O)C1=O`, the Potency result in assay [1], in assay [2], in assay [3], in assay [4] and in assay [5] was “inactive” throughout. For the same molecule, the activity change, negative = inhibition in assay [6] is -16.3%.
Take `CCC(=O)OCC(=O)[C@@]1(OC(=O)CC)[C@@H](C)C[C@H]2[C@@H]3CCC4=CC(=O)C=C[C@]4(C)[C@@]3(F)[C@@H](O)C[C@@]21C`: the Potency result in assay [1], in assay [2], in assay [3], in assay [4], in assay [5] and in assay [6] was “inactive” in each case.
Take `CN(CC(=O)N1CCOCC1)Cc1c(Cl)cccc1NC(=O)c1ccccc1`: the Potency result in assay [1], in assay [2], in assay [3], in assay [4] and in assay [5] was “inactive” throughout. For the same molecule, the activity change, negative = inhibition in assay [6] was -38.4%.
In the case of `C=C1/C(=C/C=C2\CCC[C@]3(C)[C@@H]([C@H](C)/C=C/C=C/C(O)(CC)CC)CC[C@@H]23)C[C@@H](O)C[C@@H]1O`, the Potency result in assay [1], in assay [2], in assay [3], in assay [4] and in assay [5] was “inactive” each time. In addition, the activity change, negative = inhibition in assay [6] was -5.54%.
In the case of `CC1(C)S[C@@H]2[C@H](NC(=O)C(C(=O)Oc3ccc4c(c3)CCC4)c3ccccc3)C(=O)N2[C@H]1C(=O)O` (stereo partly drawn), the Potency entry in assay [1], in assay [2], in assay [3], in assay [4], in assay [5] and in assay [6] was “inactive” each time.
As for `ClCC1CO1` (stereo not drawn) (tested in a mixture with another compound), the Potency result in assay [1], in assay [2], in assay [3], in assay [4] and in assay [5] was “inactive” in each case. Moreover, the activity change, negative = inhibition in assay [6] is -15.1%.
As to `CCCCC[C@H](O)/C=C/[C@@H]1[C@@H](C/C=C/CCCC(=O)O)[C@@H](O)C[C@H]1O`, the Potency entry in assay [1], in assay [2], in assay [3], in assay [4] and in assay [5] was “inactive” each time. Further, in assay [6], the activity change, negative = inhibition was -6.41%.
Turning to `CC[C@@H](C)C[C@@H](C)CCCCCCCCC(=O)NC1C[C@@H](O)[C@@H](NCCN)NC(=O)[C@@H]2[C@@H](O)CCN2C(=O)[C@H]([C@H](O)CCN)NC(=O)[C@H]([C@H](O)[C@@H](O)c2ccc(O)cc2)NC(=O)[C@@H]2C[C@@H](O)CN2C(=O)[C@H]([C@@H](C)O)NC1=O` (stereo partly drawn), the Potency entry in assay [1], in assay [2], in assay [3], in assay [4] and in assay [5] was “inactive” throughout. In addition, the activity change, negative = inhibition in assay [6] is -9.2% [at 27.1 µM].
As for `Cc1cccc(C)c1NC(=O)C1CCCCN1C` (stereo not drawn), the Potency result in assay [1], in assay [2], in assay [3], in assay [4] and in assay [5] was “inactive” each time. For the same molecule, the activity change, negative = inhibition in assay [6] is -22.7%.
Regarding `CC1(C)S[C@@H]2[C@@H](N3C(=O)[C@@H](c4ccccc4)NC3(C)C)C(=O)N2[C@H]1C(=O)O`, the Potency entry in assay [1], in assay [2], in assay [3], in assay [4] and in assay [5] was “inactive” each time. For the same molecule, in assay [6], the activity change, negative = inhibition is -21.4%.
`O=P(O)(O)CP(=O)(O)O`: the Potency entry in assay [1], in assay [2], in assay [3], in assay [4] and in assay [5] was “inactive” each time. The activity change, negative = inhibition in assay [6] was -15.6%.
